This is an account of results in PubChem BioAssay AID2685 (National Center for Advancing Translational Sciences (NCATS), 2010).

In all, about 320,000 compounds went through this assay and about 2,100 (0.66%) were called active. Another 53% or so got no clear call; they are omitted. The call rests on the fitted dose curve; in most records, active means well fitted inhibition curve with a large enough effect in the signal ratio, with a control signal flat (not every such curve was filed as active); inconclusive means small, poorly fitted or top-dose-only effect, or effect the other way, or a change in a side signal; inactive means flat fitted curve, though single readings scatter; the % refers to the signal ratio. This excerpt belongs to a sample that is enriched for actives.
Potency means the concentration at half of the fitted maximal effect.

The assay can be described thus: qHTS Assay for Lipid Storage Modulators in Drosophila S3 Cells.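 On cell number change: cells counted by Cell Tracker Red CMTPX staining in the red channel.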 On lipid storage change, negative = inhibition: on the % scale 0 is the no-effect control and ±100 the full control effect. Conditions: BODIPY lipid droplet fluorescence, 18-24 h, cells fed with added oleic acid; cell number change: measured here: cell count max response; series mostly up to 46.1 µM; lipid storage change, negative = inhibition: at the top concentration. Summed up: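 Drosophila S3 cells loaded with oleic acid (400 uM, as added) and compounds at several concentrations; lipid droplets imaged by 488-nm laser-scanning cytometry, 500–530 nm intensity and object ratio to cell channel. Percent activity normalized to 20 uM Triacsin C.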
Background: qHTS replaces the single test concentration by a dilution series.
Turning to `O=C(NCCS(=O)(=O)c1ccc(Br)cc1)c1ccccc1`, the call was inactive and the cell number change is 14%. For `CN1CCC(NC(=O)Nc2ccc(Br)cc2)CC1` the same measures were “inactive” and -12.5%.

Consider `O=C(NC1CCN(S(=O)(=O)c2ccc(F)cc2)CC1)C1CCCCC1`, for which the Potency is 5.17 µM (active) and the cell number change is -18.1%. As for `C=CCn1c(-c2cccc(OC)c2OC)n[nH]c1=S`, the cell number change was 6.07% and the lipid storage change, negative = inhibition is 16.6% [at 9.22 µM] (inactive). With `O=Cc1c(N2CCN(c3ccccc3)CC2)nc2ccccn2c1=O`, the “lipid storage change, negative = inhibition” value is 4.25% (inactive) and the cell number change was determined as 2.17%. In the case of `O=[N+]([O-])/C=C/c1cn(Cc2ccc(F)cc2)c2ccccc12`, the Potency is 20.6 µM (active) and the cell number change is -17.9%. As to `CCOc1c2c(nc3ccc(Cl)cc13)CCC2`, the “lipid storage change, negative = inhibition” value is 6.62% (inactive) and the cell number change amounted to 8.32%.

Consider `CC(c1ccc(O)cc1)(c1ccc(O)cc1)c1ccc(CCBr)cc1`, for which the “lipid storage change, negative = inhibition” value was -11.7% (inactive) and the cell number change was -16%. For `CCOc1ccc(C(C)=O)cc1CSC(=N)N` the same measures were 3.16% (inactive) and 0.606%. For `CCOc1ccc(CO/N=C/c2c(C)[nH]c(=O)[nH]c2=O)cc1` the same measures were -2.43% (inactive) and 3.8%.

As for `COc1ccc(NC(=O)c2cccc(NC(=O)c3ccccc3)c2)c(OC)c1`, the outcome was inactive and the cell number change was -2.85%. Regarding `CC1CCC(NC(=O)COC(=O)c2cccnc2Cl)CC1` (stereo not given), the “lipid storage change, negative = inhibition” value is -3.37% (inactive).

As to `CNC(=O)c1oc(-c2ccc(Cl)cc2)nc1C`, the Potency was 2.59 µM (active). As to `Cc1ccc(C)n1NC(=O)c1ccccc1`, the “lipid storage change, negative = inhibition” value was -7.54% (inactive) and the cell number change is 1.97%.

Turning to `COc1ccc(CCN(C)C(=O)c2cc(=O)c3ccccc3o2)cc1OC`, the Potency was 0.731 µM (active) and the cell number change is -2.86%. Consider `CCn1c(SCC(=O)N2CCCC2)nc2ccccc2c1=O`, for which the “lipid storage change, negative = inhibition” value is 8.17% (inactive) and the cell number change was -13.8%.

With `CSc1nc(SCC(=O)NC(c2ccccc2)c2ccccc2)c2c3c(sc2n1)CN(C)CC3`, the outcome was inactive and the cell number change is 7.96%. `COc1ccc(OC)c(Cc2nnc(CCC(=O)NC3CCCCC3)o2)c1`: the “lipid storage change, negative = inhibition” value is -8.81% (inactive) and the cell number change is -6.11%. In the same order, the values of `O=C(COc1ccccc1)Nc1ccc(N2CCN(C(=O)c3ccco3)CC2)cc1` are 1.13% (inactive) and 11.5%. `Nc1cc(N)nc(SCCN2CCCCC2)n1`: the Potency was 0.0184 µM (active) and the cell number change is 3.17%.

As for `COc1ccc(C(=O)N2CCN(Cc3cc(OC)ccc3OC)CC2)cc1`, the “lipid storage change, negative = inhibition” value was -14.3% (inactive) and the cell number change was -3.67%.

`CCOC(=O)CNC(=O)c1sc(NC(=O)c2ccccc2)nc1C`: the “lipid storage change, negative = inhibition” value is 13.4% (inactive) and the cell number change worked out at -2.79%. In the same order, the values of `Cc1ccc(C(O)P(=O)(OC2CCCCC2)OC2CCCCC2)cc1` (stereo not given) are -12.5% (inactive) and 22.2%. In the same order, the values of `COC(=O)c1ccc(Cl)c(NC(=O)CN(c2ccccc2)S(=O)(=O)c2ccc(OC)cc2)c1` are -4.68% (inactive) and -1.49%. With `N=c1c(C(=O)NCc2ccccc2)cc2c(=O)n3ccccc3nc2n1CCCN1CCOCC1`, the “lipid storage change, negative = inhibition” value was 8.53% (inactive) and the cell number change was -5.03%. For the compound `Cc1ccc2c(COC(=O)c3ccccc3Cl)cc(=O)oc2c1`, the Potency was 1.64 µM (active) and the cell number change came out at 0.403%.

Regarding `CCCCNC(=O)CC1NCCNC1=O` (stereo not given), the “lipid storage change, negative = inhibition” value was -8.27% (inactive) and the cell number change came out at -9.85%. In the same order, the values of `COc1ccc(NS(=O)(=O)c2cccc(C(=O)N3CCN(Cc4cc(OC)ccc4OC)CC3)c2)cc1` are -13.2% (inactive) and 1.47%.

With `CC(C)COc1ccccc1C(=O)NC(CO)C(=O)O` (stereo not given), the “lipid storage change, negative = inhibition” value was 10% (inactive) and the cell number change was -5.46%. In the same order, the values of `O=C(CCSc1ccccc1)Nc1ccccc1Br` are -12.8% (inactive) and 3.05%. For `COc1ccc(C(=O)NCCc2c[nH]c3ccccc23)cc1OC`, the “lipid storage change, negative = inhibition” value is 18% (inactive) and the cell number change worked out at -1.75%. In the same order, the values of `CC(=O)NS(=O)(=O)c1ccccc1` are -11.7% (inactive) and -6.94%. For `O=S1(=O)N=C(Oc2cccc3ccccc23)c2ccccc21` the same measures were -0.954% (inactive) and 3.24%.

Regarding `O=C(CSc1ncnc2ccccc12)Nc1ccc2c(c1)OCCO2`, the “lipid storage change, negative = inhibition” value was 24.4% (inactive).

`O=C(CSc1nnc(-c2ccncc2)n1CC1CCCO1)Nc1ccccc1Cl` (stereo not given): the “lipid storage change, negative = inhibition” value is 6.87% (inactive) and the cell number change is 2.31%.

`OC(CN1CCN(Cc2ccccc2)CC1)c1ccc(F)cc1` (stereo not given): the “lipid storage change, negative = inhibition” value was 2.63% (inactive) and the cell number change is 22.1%. Turning to `Cc1ccc2[nH]c3c(c2c1)CCN1C(=O)OC(C)(C)C31C` (stereo not given), the “lipid storage change, negative = inhibition” value is -5.19% (inactive) and the cell number change worked out at -17.1%. For `CCn1nc(C)cc1C(=O)N1CCc2c([nH]c3ccccc23)C1c1cc(F)ccc1F` (stereo not given) the same measures were -9.5% (inactive) and 8.47%. Turning to `COc1ccc(OCC(=O)Nc2ccc(S(=O)(=O)N3CCN(C)CC3)cc2)cc1`, the “lipid storage change, negative = inhibition” value was -10.7% (inactive) and the cell number change is -8.24%. For the compound `Cc1ccc(S(=O)(=O)CCSc2ccc(C(F)(F)F)cn2)cc1`, the “lipid storage change, negative = inhibition” value is 6.53% (inactive) and the cell number change was 21.4%.

For the compound `C[N+]1(C)CC2([N+](=O)[O-])CC=C(Oc3ccccc3)C([N+](=O)[O-])(C2)C1` (stereo not given), the “lipid storage change, negative = inhibition” value is -9.09% (inactive) and the cell number change is -16.8%. In the same order, the values of `Cc1nc(CNC(=O)CC2C(=O)NCCN2Cc2ccc(F)cc2)cs1` (stereo not given) are -3.08% (inactive) and 20.2%.

For the compound `CCCCNC(=O)COC(=O)c1c2c(nc3ccccc13)CCC2`, the Potency is 7.31 µM (active) and the cell number change is 1.26%. With `Cc1ccc(CN2CCN(C(=O)c3ccco3)CC2)cc1`, the “lipid storage change, negative = inhibition” value was -4.76% (inactive) and the cell number change is 11.8%.
